Source: article PMC7819943, “Rice protein-binding microarrays: a tool to detect cis-acting elements near promoter regions in rice”
Over roughly 39,000 sequences, “fluorescence intensity (a.u.)” has its median near 4,300; the highest 2% begin near 39,000. For the sample, the highest values were picked, then their nearest neighbours and some sequences at random.

The sequences below were run against T1, OsSMF1 (Oryza sativa, UniProt Q6ZLB0 1-436) (assay: protein-binding microarray (RPBM); PBS, 2% BSA, 51.3 ng/ul salmon testes DNA, 50 uM zinc acetate, 200 nM TF, 25 C, 1 h; high values mean tight binding). Conditions: protein: recombinant; tags: N-terminal polyhistidine and DsRed monomer fusion (pET32a); chain copies: 2; label: CyDye5-dUTP incorporated in the synthesized complementary strand; 3' TTTTT single-stranded linker to array surface; dsDNA, one strand shown.
T1 sequence: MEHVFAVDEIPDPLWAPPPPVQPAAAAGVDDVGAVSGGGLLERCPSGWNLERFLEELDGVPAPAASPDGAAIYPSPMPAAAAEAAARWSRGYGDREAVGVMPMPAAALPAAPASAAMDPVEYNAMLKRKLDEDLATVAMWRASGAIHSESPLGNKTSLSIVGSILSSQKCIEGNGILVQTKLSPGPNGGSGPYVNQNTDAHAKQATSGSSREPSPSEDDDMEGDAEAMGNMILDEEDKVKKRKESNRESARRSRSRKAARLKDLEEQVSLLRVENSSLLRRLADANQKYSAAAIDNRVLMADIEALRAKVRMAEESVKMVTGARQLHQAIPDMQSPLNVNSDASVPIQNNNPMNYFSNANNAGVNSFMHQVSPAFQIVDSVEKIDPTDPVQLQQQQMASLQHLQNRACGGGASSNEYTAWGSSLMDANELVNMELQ
Summary of the method: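 In PBS with 2% BSA, salmon testes DNA and 50 µM zinc acetate, 200 nM protein was incubated on a custom Agilent array at 25 °C for 1 h and then washed off. The array had been made double-stranded by primer extension with Cy5-dUTP and blocked with 2% BSA. The proteins were transcription factors fused N-terminally to polyhistidine and DsRed, expressed in E. coli BL21-CodonPlus and purified on Ni–NTA. The binding signal is per-feature fluorescence intensity (arbitrary units) from an Axon 4000B scanner.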

| Sequence | binding signal |
| --- | --- |
| ATACCATATGAGCAAATACGCAGGAATCAGTACTGTATTTCGGAGTCACCTAGTGCAG | 39500 fluorescence intensity (a.u.) |
| CGACCTGAGGTTGGCGGTCGGCATGACGTCACGGGTGGGACGGAGTCACCTAGTGCAG | 24200 fluorescence intensity (a.u.) |
| TATGTTGAGTTTGAATTTGTATATTTATGAAATGGCATATCGGAGTCACCTAGTGCAG | 33000 fluorescence intensity (a.u.) |
| AAAACCTGACTTTGCATCATTAGACGATTTGTCCATTGAACGGAGTCACCTAGTGCAG | 3160 fluorescence intensity (a.u.) |
| TCCATTGCATATAATTCAATTCATCGAAATCATGACATTTCGGAGTCACCTAGTGCAG | 46400 fluorescence intensity (a.u.) |
| GACTACGCGTACGCCACGCCACAACGCTTCTCGCTCTCCCCGGAGTCACCTAGTGCAG | 4510 fluorescence intensity (a.u.) |
| CAACAAATTTAAATTTATAGACGTCACCATACTGAAGGCGCGGAGTCACCTAGTGCAG | 5460 fluorescence intensity (a.u.) |
| TTAATGCATACTGACAGCTGTTTATGTGCTTCAAATTTACCGGAGTCACCTAGTGCAG | 4700 fluorescence intensity (a.u.) |
| CGAGTTTAGAATCCACACCATGATTACATGTAAACAACGTCGGAGTCACCTAGTGCAG | 44700 fluorescence intensity (a.u.) |
| GGGACGAGAGGAGCAACGCGCGGGCGCCGGCTGGCAAGAGCGGAGTCACCTAGTGCAG | 3960 fluorescence intensity (a.u.) |
| GTGGAAAAGCCAAAGGCAAAGGCAAACCACGCGTCTCTCTCGGAGTCACCTAGTGCAG | 17400 fluorescence intensity (a.u.) |
| ATATACTATTCTCATCTGTCATACACACATCACATCTTGACGGAGTCACCTAGTGCAG | 25700 fluorescence intensity (a.u.) |
| TATGACATCGGCTCAAAGATAAATGATATGTCATCGGCATCGGAGTCACCTAGTGCAG | 3540 fluorescence intensity (a.u.) |
| TTATTTATAACTGATCTAATAGCCAATTCACACAATAATTCGGAGTCACCTAGTGCAG | 13700 fluorescence intensity (a.u.) |
| ACTATTGTTTGGTAGTAAAATTGATAATTAAATGACTATACGGAGTCACCTAGTGCAG | 40900 fluorescence intensity (a.u.) |
| GTACATCAAACATTATCAATATCGGACACATAATCCATTGCGGAGTCACCTAGTGCAG | 3850 fluorescence intensity (a.u.) |
| GCGTGCCGAAGGTGTGTCCCCTGCACCGGCTCCGGCAGGTCGGAGTCACCTAGTGCAG | 9960 fluorescence intensity (a.u.) |
| ATATATACCTGCATACACTAGACTAGTATAATACCTGGCACGGAGTCACCTAGTGCAG | 3530 fluorescence intensity (a.u.) |
| ACTACACCGTCGCAGCGCACCCACGTGACACGCAGCCACACGGAGTCACCTAGTGCAG | 4730 fluorescence intensity (a.u.) |
| TCCAATCAGACGACTATTCCTATGTTTTACAATTCTCTATCGGAGTCACCTAGTGCAG | 51200 fluorescence intensity (a.u.) |
| CAGAAGCGTCTACATACAATAGGATTGGGGCCTGCAAATCCGGAGTCACCTAGTGCAG | 55500 fluorescence intensity (a.u.) |
| ACCACACCATCGAACATGGTGTAGCTCACGGTAGTCCCAACGGAGTCACCTAGTGCAG | 41000 fluorescence intensity (a.u.) |
| TTTAATTATATTATCACTGACATGTGGGTCCCACTATATGCGGAGTCACCTAGTGCAG | 4330 fluorescence intensity (a.u.) |
| CATGGCCACGTCCGCCACCTTGCGGATGCCGGAGGGTAAGCGGAGTCACCTAGTGCAG | 41400 fluorescence intensity (a.u.) |
| GTATTGAGAATTGTATGACTAATCAATGTTGCCTTACTTACGGAGTCACCTAGTGCAG | 5200 fluorescence intensity (a.u.) |
| TGAGGGCCGCCACGTCCTCATGGCCTCCGCCCCATCGGAGCGGAGTCACCTAGTGCAG | 7660 fluorescence intensity (a.u.) |
| ATTCTGTCTCCTTTGCCTGTCGTCACGCTGTCATCACGCTCGGAGTCACCTAGTGCAG | 4480 fluorescence intensity (a.u.) |

| Sequence | binding signal |
| --- | --- |
| GCCAGCTGCCACGTGGGACAAAATCGGGGTCAAAACCACCCGGAGTCACCTAGTGCAG | 12700 fluorescence intensity (a.u.) |
| ATTTCATAAAACTGCACATTCTGGGGTTCAAGTTGCAGAACGGAGTCACCTAGTGCAG | 3170 fluorescence intensity (a.u.) |
| GGAGGAAAATGGCCCTGATCAGCATCAGGGCAAGTACTATCGGAGTCACCTAGTGCAG | 3200 fluorescence intensity (a.u.) |
| ATCTAGACACGCGCGCGCGCGCGCACATATATATATATATCGGAGTCACCTAGTGCAG | 42600 fluorescence intensity (a.u.) |
| GCTCTTGAGAATGTTGCTGAGTTGTCAGCTCTCTCCACCCCGGAGTCACCTAGTGCAG | 15700 fluorescence intensity (a.u.) |
| CGCATTGAGCCATTTACACTACACACACAGCCCCAGATTCCGGAGTCACCTAGTGCAG | 3420 fluorescence intensity (a.u.) |
| CAATTCATCTATAACTAATTTAATAGTCAATTCATACAATCGGAGTCACCTAGTGCAG | 44100 fluorescence intensity (a.u.) |
| GGCCCACGCCGGCAGATCAGGTGGGGAGAGAAGCTCCGCCCGGAGTCACCTAGTGCAG | 14700 fluorescence intensity (a.u.) |
| CTGAGCTGCCACCTCCGCCGCCGCCAGCATGATGGCCTTGCGGAGTCACCTAGTGCAG | 42500 fluorescence intensity (a.u.) |
| GAGCTCCGACGAGCACCTCCCTGAAGCGTGGCAGGTCGAGCGGAGTCACCTAGTGCAG | 3900 fluorescence intensity (a.u.) |
| CTAATATGGATAGATTGAAACATCAAGGACTAAACTGAGCCGGAGTCACCTAGTGCAG | 3460 fluorescence intensity (a.u.) |
| TTCACATCGTTGCAATAAATAATTATACCACTACTTCATACGGAGTCACCTAGTGCAG | 24800 fluorescence intensity (a.u.) |
| ATCCAATCTGAGCCGTCCGCTGTACACCGTAGATCTATATCGGAGTCACCTAGTGCAG | 3450 fluorescence intensity (a.u.) |
| ATGTTTGAGCATGCAGCAAAGACAGATCTAACACTCAAGCCGGAGTCACCTAGTGCAG | 3970 fluorescence intensity (a.u.) |
| CATCTCCATTCTTTCATCCTCATCTCTAATGGAGAATTTCCGGAGTCACCTAGTGCAG | 3920 fluorescence intensity (a.u.) |
| CACTTGATGAGCTCCTCTCCATGTCCTCAAACGTACTGAACGGAGTCACCTAGTGCAG | 25100 fluorescence intensity (a.u.) |
| TGCACTATTCTATATTATATTATGCAAGTTTATTTTACGACGGAGTCACCTAGTGCAG | 3260 fluorescence intensity (a.u.) |
| CTGTAGAACTTGGACCAGCAGCATCAGCAGTAGTAGCAGGCGGAGTCACCTAGTGCAG | 3140 fluorescence intensity (a.u.) |
| CGAGCCGCCTCCGCCACCGCCGCCTCCTTCCGACCAGCCGCGGAGTCACCTAGTGCAG | 3530 fluorescence intensity (a.u.) |
| GGTTGCCATATTTGCTTGTTATGCCGATGTGGACAAGCTTCGGAGTCACCTAGTGCAG | 5600 fluorescence intensity (a.u.) |
| GTTATAAGACGTTTTGATTTTAGTCAAAGTCAAACTATTCCGGAGTCACCTAGTGCAG | 32600 fluorescence intensity (a.u.) |
| GAATGAAAACTCAGGGGTAAGTAGGAGATGACGCAAAGTTCGGAGTCACCTAGTGCAG | 3580 fluorescence intensity (a.u.) |
| TCTCGCTTAATGTTTTCTTTACACATACGATGCTTTAGATCGGAGTCACCTAGTGCAG | 3790 fluorescence intensity (a.u.) |
| CCTTCCACATATGCTCATTCGAAAGTAACAAATTCACTCGCGGAGTCACCTAGTGCAG | 3190 fluorescence intensity (a.u.) |
| ATCCTGTCACGGTCAGCCACGTCGCGGAGGGCAGTGCGACCGGAGTCACCTAGTGCAG | 4580 fluorescence intensity (a.u.) |
| GCCGCTTTTGCGAATTTTGCACGTAGACCCCTTGCCGCCCCGGAGTCACCTAGTGCAG | 3330 fluorescence intensity (a.u.) |
| TCTTTCGTCGCAATGCCACGCCATCATCGATCCCTTTCCTCGGAGTCACCTAGTGCAG | 14800 fluorescence intensity (a.u.) |
